Many of the other results were omitted from the sample, so hits are more common in it than they were.
SARS PLpro yeast: blocks SARS-CoV papain-like protease in a yeast assay | S. cerevisiae expressing SARS-CoV PLpro, growth rescue | Potency, µM (top dose mostly 32.9 µM), most hits filed as activators | 330,000 compounds, 0.19% hits | AID 485353; calls by dose curve; also: nearly all actives have a fitted effect of over 55% in size
AMA1-RON2 inh: inhibitors of Plasmodium falciparum AMA1-RON2 interaction. AlphaScreen AMA1-biotinylated RON2 peptide binding. Potency, µM (highest dose often 58.2 µM), usual class: inhibitors. 360,000 compounds, 0.2% hits. AID 720542; also: nearly all actives have a fitted effect of over 45% in size
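AMA1 (3D7) with his tag at 25 nM final met compounds first, then biotinylated RON2 peptide at 25 nM; detection used donor plus acceptor beads, 10 µg/mL apiece, read by AlphaScreen after 30 min at room temperature.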
AmpC inh no detg: blocks E. coli AmpC beta-lactamase in detergent-free assay; P00811; AmpC nitrocefin hydrolysis, absorbance 480 nm, 0.0001% Triton; Potency, µM (titrated, usually from 57.1 µM), hits mostly inhibitors; 330,000 compounds, 0.52% hits; also: nearly all actives have a fitted effect of over 20% in size
Target sequence (P00811 whole entry, looked up): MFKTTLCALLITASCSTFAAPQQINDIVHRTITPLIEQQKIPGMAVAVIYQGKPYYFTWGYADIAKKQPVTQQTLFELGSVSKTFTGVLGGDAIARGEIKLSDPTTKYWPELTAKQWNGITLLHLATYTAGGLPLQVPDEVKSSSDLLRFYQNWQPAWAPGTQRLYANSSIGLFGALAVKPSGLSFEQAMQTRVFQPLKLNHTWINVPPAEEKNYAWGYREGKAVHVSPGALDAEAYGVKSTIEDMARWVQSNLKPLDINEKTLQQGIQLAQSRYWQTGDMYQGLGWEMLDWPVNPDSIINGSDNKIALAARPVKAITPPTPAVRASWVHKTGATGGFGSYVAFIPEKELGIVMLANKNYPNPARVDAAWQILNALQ
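20 mM phosphate pH 7.0 + 0.01% (detergent screen) or 0.0001% Triton X-100; 5.3 nM AmpC reagent; cpd preinc 15 min RT; nitrocefin (800 uM stock) to start; A480 q20 s × 4 min; Activity was normalised to no-enzyme and no-compound control wells.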
Shiga toxin inh: inhibitors of Shiga toxin in Vero cells | Vero cells, Shiga toxin protein synthesis inhibition reporter | inhibition, % at 38.7 µM | 290,000 compounds, 9.2% hits | AID 2315; in the data active = inhibition mostly above about 28%, no sharp cut-off; inactive = mostly below about 43%
Cycloheximide cs: counter-screen hit for Shiga toxin inhibitors, cycloheximide. cell reporter, cycloheximide protein synthesis inhibition counterscreen. max response, %. 300,000 compounds, 12% hits; in the data active = max response mostly above about 13%, no sharp cut-off; inactive = mostly below about 14%; also: read at 38.3 µM for the half of the compounds with a filed dose
AmpC inh detg: blocks E. coli AmpC beta-lactamase in detergent assay; P00811; AmpC hydrolysis of nitrocefin, absorbance 480 nm, 0.01% Triton; Potency, µM (titrated, usually from 114 µM), most hits filed as inhibitors; 370,000 compounds, 0.041% hits; AID 485294; also: nearly all actives have a fitted effect of over 25% in size
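AmpC (5.3 nM in the dispensed reagent) in 20 mM phosphate pH 7.0 with 0.01% (detergent screen) or 0.0001% Triton X-100 was preincubated with compounds for 15 min at room temperature. Nitrocefin was then added from an 800 uM solution, and hydrolysis was followed at 480 nm.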
Large screens that a line does not name were inactive. Unless noted, calls follow the shape of the dose curve; as a rule, active = well fitted curve in the direction sought with a large enough effect; inconclusive = small, poorly fitted or top-dose-only effect, or another doubt; inactive = no such curve, though single readings can be large; an effect the other way counts as inactive or inconclusive.

O=C1C(C=NCc2ccncc2)=C(O)c2ccccc21	Cycloheximide cs 49.4
COc1ccc(-c2csc(NC(=O)Nc3ccccc3)n2)cc1	none
CN(C)CCCN(C(=O)c1cccs1)c1nc2cc3c(cc2s1)OCO3	Cycloheximide cs 17
O=C(Cc1ccccc1)Nc1nnc(-c2ccco2)s1	Shiga toxin inh 135, Cycloheximide cs 34
COc1cc(C(=O)Nc2nc(C)c(Cc3ccc4c(c3)OCO4)s2)cc(OC)c1OC	none
CCOc1[nH]n(-c2ccc(Cl)cc2)c(=O)c1C=NCc1cccnc1	AmpC inh detg inconclusive
O=C(NCCCN1CCN(c2ccc(F)cc2)CC1)c1cc2c(s1)-c1ccccc1OC2	none (no result: SARS PLpro yeast, AMA1-RON2 inh, AmpC inh no detg, Shiga toxin inh, Cycloheximide cs)
Cc1cccc(C)c1NC(=O)c1c[nH]c2ccccc12	Shiga toxin inh 74, Cycloheximide cs 16
CCc1ccc2nc(N(CCN(C)C)C(=O)c3ccc4ccccc4c3)sc2c1	AmpC inh detg inconclusive
CC(C)OC(=O)CC(=O)CSc1nc2c(cc1C#N)CCCC2	Shiga toxin inh 81.7, Cycloheximide cs 36.8 (no result: SARS PLpro yeast, AmpC inh no detg)
COc1cccc(NC(=O)COC(=O)c2ccco2)c1	Shiga toxin inh 41.5, Cycloheximide cs 12.2, AmpC inh detg inconclusive
CC1=NN(c2ccccc2)C(=O)/C1=C/c1cc2cc(C)ccc2nc1N1CCCCC1	Cycloheximide cs 23 (no result: AMA1-RON2 inh)
CCC(=O)Nc1cccc(-c2cn3ccsc3n2)c1	none
CCOC(=O)C(Cc1ccccc1)NC(=O)CNC(=O)CNC(=O)OCc1ccccc1 (centres undefined)	AmpC inh detg inconclusive
CN1NC(=O)CC1c1ccccc1 (centres undefined)	none (no result: SARS PLpro yeast, AmpC inh no detg, Shiga toxin inh, Cycloheximide cs, AmpC inh detg)
COc1cccc(-c2noc(CCC(=O)N3CCN(c4cc(C)ccc4C)CC3)n2)c1	none (no result: Shiga toxin inh, Cycloheximide cs, AmpC inh detg)
Cc1ccc(CNS(=O)(=O)c2ccc(N3CCCCS3(=O)=O)cc2)cc1	none (no result: SARS PLpro yeast, AMA1-RON2 inh, AmpC inh no detg, Shiga toxin inh, Cycloheximide cs)
Cc1nnsc1Sc1cccc(C(F)(F)F)c1	none
Cc1cc(NC(=O)CSc2nnc(C)c(=O)[nH]2)no1	none
CC(C)N=C(NS(=O)(=O)c1ccccc1)C(Cl)(Cl)Cl	AmpC inh no detg inconclusive, Shiga toxin inh 38, Cycloheximide cs 19
COc1cccc(C2C3=C(CCCC3=O)Nc3nc(-c4cc(OC)c(OC)c(OC)c4)nn32)c1 (centres undefined)	none
c1ccc(-c2csc3ncnc(NCc4ccccn4)c23)cc1	none
CC(=O)Nc1ccc(C(=O)Nc2ccc(S(=O)(=O)N3CCOCC3)cc2)cc1	Cycloheximide cs 16
O=C(CN1CCN(C(=O)c2ccco2)CC1)Nc1ccc2c(c1)OCCO2	Shiga toxin inh 91, Cycloheximide cs 27
O=C1CCC(=O)N1c1ccc(CSc2nc3ccccc3[nH]2)cc1	Shiga toxin inh 86.8, Cycloheximide cs 26.6
O=C(Cc1n[nH]c(=O)c2ccccc12)NC(c1ccccc1)c1ccccc1	Cycloheximide cs 16
Cc1ccc(N2C(=O)CSC2c2ccccn2)cc1Cl (centres undefined)	Cycloheximide cs 24.6
Cc1nnc(NC(=O)c2nc(S(=O)(=O)Cc3ccccc3C)ncc2Cl)s1	Shiga toxin inh 51, Cycloheximide cs 44, AmpC inh detg inconclusive
CN1CCN(c2ccc(NC(=O)c3ccc(Cl)cc3)cn2)CC1	Cycloheximide cs 42, AmpC inh detg inconclusive
CO/C(N)=C(\C#N)N=Cc1ccccc1Cl	Cycloheximide cs 20.6
Cc1nn(CC(=O)c2cccc(Cl)c2)c(C)c1[N+](=O)[O-]	Cycloheximide cs 24
Cc1[nH]n(-c2cccc(Cl)c2)c(=O)c1C=NCc1ccco1	Shiga toxin inh 107.0, Cycloheximide cs 42.8
O=C(O)COc1ccccc1-c1nc(-c2ccccc2)c(-c2ccccc2)[nH]1	AmpC inh no detg 3.2µM
CCc1ccc(NC(=O)Nn2cnnc2)cc1	Cycloheximide cs 17.4
O=c1[nH]c2ccc(NCc3ccc(OCc4ccccc4Cl)cc3)cc2[nH]1	Cycloheximide cs 23
C[C@@H]1CN([C@H](C)CO)C(=O)CCCn2nncc2CO[C@@H]1CN(C)S(=O)(=O)c1ccc(C#N)cc1	none (no result: SARS PLpro yeast, AmpC inh no detg, Shiga toxin inh, Cycloheximide cs, AmpC inh detg)
Cc1ccccc1-n1c(-c2ccco2)n[nH]c1=S	none
Cc1[nH]c2ccccc2c1C1=NNC(=Nc2ccc(F)cc2)SC1	none
CN1CCC(=NOc2ccc([N+](=O)[O-])cc2)CC1	Shiga toxin inh 95, Cycloheximide cs 34
CC(=O)Nc1cccc(-c2ccnc3c2CC(C)(C(=O)NCCc2ccccc2)O3)c1 (centres undefined)	none (no result: SARS PLpro yeast, AmpC inh no detg, Shiga toxin inh, Cycloheximide cs, AmpC inh detg)
O=C(Cc1ccccc1F)Nc1nc2ccccc2[nH]1	Cycloheximide cs 24.1
COc1ccc(C(=O)NCCn2ccc3ccccc32)c(OC)c1	Cycloheximide cs 38
O=c1[nH]c2ccc(NCc3ccc(F)cc3)cc2[nH]1	Shiga toxin inh 41, Cycloheximide cs 13
O=C(CC1S/C(=N/N=C/c2ccco2)NC1=O)Nc1ccccc1 (centres undefined)	none
Nc1ncnc2c1ncn2[C@@H]1O[C@H](C(=O)NS(=O)(=O)c2cccc(F)c2)[C@@H](O)[C@H]1O	none (no result: SARS PLpro yeast, AmpC inh no detg, Shiga toxin inh, Cycloheximide cs, AmpC inh detg)
Cc1cccc(OCC(=O)N2CCN(C(=O)c3cccs3)CC2)c1	none
O=C(Nc1ccc(Cl)cc1)NC1CCS(=O)(=O)C1 (centres undefined)	AmpC inh detg inconclusive
O=c1cc(-c2ccccc2)oc2ccc(O)cc12	Shiga toxin inh 64, Cycloheximide cs 32
CC(=O)c1ccc(Oc2ncnc3sccc23)cc1	Shiga toxin inh 80, Cycloheximide cs 48
O=C(CSc1nc2ccc(NC(=O)c3ccccc3C(=O)O)cc2s1)Nc1ccc(F)c([N+](=O)[O-])c1	AmpC inh no detg 18µM, Shiga toxin inh 30
Cc1ccc2c(c1)c(N=Nc1cccc(C(=O)O)c1)c(O)n2C	Shiga toxin inh 60, Cycloheximide cs 16
CC(C)NS(=O)(=O)c1ccc(NC(=O)C(C)OC(=O)CCC2CCCCC2)cc1 (centres undefined)	none (no result: Shiga toxin inh, Cycloheximide cs)
Cc1cc(C)c(NC(=O)CSc2nccn2Cc2ccco2)c(C)c1	none (no result: SARS PLpro yeast, AMA1-RON2 inh, AmpC inh no detg, Shiga toxin inh, Cycloheximide cs)
COc1ccc(CC(=O)NCC2CCCN(Cc3ccccc3Cl)C2)cc1 (centres undefined)	AmpC inh detg inconclusive
O=C1c2ccccc2C(=O)c2cc(S(=O)(=O)Nc3cccc4cccnc34)ccc21	none (no result: SARS PLpro yeast, AMA1-RON2 inh, AmpC inh no detg, AmpC inh detg)
O=[N+]([O-])c1ccc(/C=N\N2CCN(c3ccc(Cl)cc3)CC2)cc1	none
Cn1c(SCC(=O)NC2CC2)nnc1-c1ccccc1	none
CCc1ccc(-c2nn[nH]n2)cc1	none
NC(=O)c1ccc(-n2nc(C(F)(F)F)c3c2CCCC3)cc1	Cycloheximide cs 19
Cc1cccc(C(O)c2ncc(-c3ccc4ccccc4c3)[nH]2)c1C (centres undefined)	none (no result: SARS PLpro yeast, AmpC inh no detg, Shiga toxin inh, Cycloheximide cs, AmpC inh detg)
COC(=O)c1ccc(NC(=O)CSc2ccccc2)cc1	Shiga toxin inh 64, Cycloheximide cs 31
Cn1c(-c2ccc(C(C)(C)C)cc2)n[nH]c1=S	Shiga toxin inh 59, Cycloheximide cs 36
